Source: PubChem BioAssay AID588855 (National Center for Advancing Translational Sciences (NCATS), 2011)
Out of some 410,000 compounds screened, about 5,000 (1.2%) were called active. Entries that show only a call come without a potency. About 13% were inconclusive and are not listed. This is one part of a sample in which actives are shown more often than they occur. Calls follow the shape of the dose curve; as a rule, active = well fitted inhibition curve with a large enough effect; inconclusive = small, poorly fitted or top-dose-only effect; inactive = no such curve, though single readings can be large or run the other way.

assay: qHTS for Inhibitors of TGF-b; settings: HepG2 CAGA-GFP TGF-b/SMAD3 reporter, GFP fluorescence, 18 h, TGF-beta stimulated, 500 pg/mL final; series mostly up to 46.1 µM; also: nearly all actives have a fitted effect of over 65% in size
Source text: TGF-b is a main component in the TGF-b signaling pathway which plays diverse roles in cellular and development pathways. TGF-b is the mediated by the transcription factors Smads. Although the Smad-dependent pathway is the primary canonical TGF-b signaling node, TGF-b1 can also activate alternative signaling pathways, including those involving MAPK (ERK, JNK and p38). This interaction may mediate or enhance Smad-dependent responses, or can exert Smad-independent effects. The complexity of this signaling cascade allows the TGF-b superfamily to perform unique, overlapping or redundant functions. We believe that targeting the TGF-beta pathway at the Smad-transcription factor level may eliminate the consequences of disrupting the entire pathway and offer specificity without affecting other signaling pathways. Smad3 is the primary transducer of TGF-b's signals and Smad3 regulates many functions attributed to TGF-b signaling. We hypothesize that Smad3 inhibitors will selectively eliminate Smad3-specific TGF-beta signals without undesired off-target effects. We aim to identify Smad3-small molecule antagonists using a quantitative high throughput screening (qHTS) approach.
A high-throughput assay was developed to screen the NIH Molecular Libraries Small Molecule Repository (MLSMR). This is a cell based assay, where TGF-b is tagged with GFP. A counterscreen is run that looks at cytotoxicity (please see summary AID).
MH087449NIH Chemical Genomics Center [NCGC]
NIH Molecular Libraries Probe Centers Network [MLPCN]
Assay Submitter (PI): Sushil Rane, National Institute of […]
Suspensions of trypsinized HEPG2 CAGA-GFP cells were dispensed into white, tissue culture-treated, solid 1536-well plates at 5uL/well (1000 cells/well final concentration) in DMEM medium supplemented with 1% FBS. Plates were incubated at 37 degrees C for 2 hours, after which 23 nL of compounds or DMSO were delivered to each well using a pin tool. One uL of recombinant TGF-beta in DMEM (1% FBS) was then dispensed (500 pg/mL final concentration), and plates were incubated at 37 degrees C for 18 hours. The plates were measured on an Acumen eX3 Explorer plate reader for GFP fluorescence (ex488/em500-530). GFP values were calculated by determining the mean GFP fluorescence of individual cells, and compiling these values for each well to determine a total well GFP signal. The %Activity was determined from the corrected fluorescence values. A titration of the known TGF-B inhibitor SB431542 was included to monitor plate performance, while unstimulated HEPG2 (-TGF-B) control wells were used to normalize %Activity of identified inhibitors; unstimulated wells corresponded to 100%Activity (full inhibition), while stimulated cell controls (+DMSO) were used to normalize 0%Activity (no inhibition).
Concentration-response curves were fitted to the signals arising from the resulting fluorescence. The concentration-effect curves were then classified based on curve quality (r2), response magnitude and degree of measured activity, and compounds were subsequently categorized based on their curve class.
Potency is read from the fitted curve at half-maximal effect.

SMILES | Potency
CC(=O)NCC1=C(c2ccc3ccccc3c2)C[C@@H]2CC[C@H]1N2Cc1ccco1 | inactive
CC(=O)OC1C2(CC3N4C(=O)C5(CO)SSC4(CC31O)C(=O)N5C)OC(C)C(C)(C)C2=O (configuration not stated) | 794 nM (active)
c1cc2c(c(NC3=NCCCS3)c1)CCCC2 | inactive
O=C(Cc1ccccc1)N1CCN(C2CCCCCC2)CC1 | inactive
CCOP(=S)(OCC)SCOC(=O)NCC(=O)OC | inactive
CNC(=S)N/N=C1\C2CN3CCN(C2)CC1(c1ccccc1)C3 | inactive
CC[C@H]1CN2CCc3cc(OC)c(OC)cc3[C@@H]2C[C@@H]1C[C@H]1NCCc2cc(OC)c(OC)cc21 | 89.1 nM (active)
COc1ccc(C2NCc3ccc4c(c3-n3cccc32)OCO4)cc1OC (configuration not stated) | inactive
CCC1(CC(C)c2ccccc2)C(=O)NC(=O)NC1=O (configuration not stated) | inactive
O=P1(Oc2ccccc2)CC(O)C(O)C(COCc2ccccc2)O1 (configuration not stated) | inactive
O=c1c2ccccc2[nH]c(=S)n1-c1cccc(Cl)c1 | inactive
CN(C)C(=O)Oc1ccc(NC(=O)N2CCOCC2)cc1 | inactive
O=C(NCC1=C(c2ccc3ccccc3c2)C[C@@H]2CC[C@H]1N2Cc1ccco1)c1cccs1 | inactive
COc1ccc2c(c1)[C@]13CCCCC1C(C2)N(C)CC3 (some centres not stated) | inactive
CCOC(=O)c1cccc(C2=C(CNC(=O)c3ccncc3)[C@H]3CC[C@@H](C2)N3Cc2ccccc2)c1 | inactive
CCCCCCCCCCCCn1ccc(=N)cc1 | 10000 nM (active)
CN(C)CC1Oc2ccccc2OC1(O)c1ccccc1 (configuration not stated) | 2820 nM (active)
Cc1ccc(Oc2cnn(-c3ccccc3)c(=O)c2Br)cc1 | inactive
OC(Cn1c2ccccc2c2ccccc21)C[n+]1ccccc1 (configuration not stated) | inactive
Cc1cccc(-n2c(O)c(C=NC34CN5CN(CN(C5)C3)C4)c(=O)[nH]c2=O)c1 | inactive
COc1cc(C(c2c(O)c3ccccc3oc2=O)c2c(C)n(C)n(-c3ccccc3)c2=O)ccc1O (configuration not stated) | inactive
O=C(COC(=O)Cc1ccccc1)Nc1ccc(F)cc1 | inactive
